From PubChem BioAssay (Tox21)
Where “and” joins values, the source holds several entries; their conditions need not be identical. Equal entries are not always repeated. A number with no mark means an inactive call. Results filed as inconclusive are left out. A call without a number means that no potency is given here. Calls of active or inactive are those of the source. Unless noted, the call rests on the fitted dose curve; in most records, active means well fitted curve in the direction sought with a large enough effect in the repeat runs; inconclusive means weak or mixed curves; inactive means no such curve, though single readings can be large; an effect the other way counts as inactive or inconclusive.

Assays:
[1] = qHTS assay for small molecule agonists of the p53 signaling pathway (AID 651631; calls by dose curve; further: nearly all actives have a fitted effect of over 15% in size; further: potency means the concentration at half of the fitted maximal effect)
Summary of the method: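 HCT-116 p53RE-bla reporter line, 16 h compound treatment at 37 °C, then fluorescence after 2 h with B/G FRET substrate.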

[2] = qHTS assay for small molecules that induce genotoxicity in human embryonic kidney cells expressing luciferase-tagged ATAD5 (AID 651632); further: nearly all actives have a fitted effect of over 15% in size
Summary of the method: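 Luminescent reporter readout, HEK293T ATAD5-luc line: 16 hr drug exposure (37C, 5% CO2) followed by Amplite, 30 min RT.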

[3] = qHTS assay for small molecule agonists of the p53 signaling pathway - cell viability (AID 651633; calls by dose curve;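 further: p53RE-bla HCT reporter cells with a stable beta-lactamase p53 reporter; series mostly up to about 83 µM; nearly all actives have a fitted effect of over 30% in size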)
Summary of the method: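 p53RE-bla cells, seeded at 4,000 per well and rested 5 h at 37 C/5% CO2, received compounds in DMSO for 16 h at 37 C. CellTiter-Glo was then added, and luminescence was read after 30 min at room temperature to gauge cytotoxicity.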

[4] = qHTS assay for small molecules that induce genotoxicity in human embryonic kidney cells expressing luciferase-tagged ATAD5 - cell viability (AID 651634; calls by dose curve; further: nearly all actives have a fitted effect of over 25% in size; further: potency means the concentration at half of the fitted maximal effect)
Summary of the method: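 Viability read: CellTiter-Fluor fluorescence, 30 min at 37C. Cells: HEK293T, luciferase-tagged ATAD5. Exposure: 15.5 hr, 37C, 5% CO2, compound or DMSO vehicle.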

[5] = qHTS assay for small molecule disruptors of the mitochondrial membrane potential - cell viability (AID 720634; calls by dose curve;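 further: human HepG2 liver cancer cells; series mostly up to about 83 µM; nearly all actives have a fitted effect of over 20% in size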)
Summary of the method: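 HepG2, 1 hr compound, 37 C. ATP luminescence via CellTiter-Glo, 30 min RT, same well as m-MPI.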

[6] = qHTS assay to test for compound auto fluorescence at 590 nm (red) in HepG2 cells (AID 720674)
Summary of the method: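 Compound auto-fluorescence is scored relative to Rose Bengal sodium, measured at 540/590 nm in live HepG2 cultures after 1 hr compound contact (37 C, 5% CO2).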

[7] = qHTS assay to test for compound auto fluorescence at 535 nm (green) in HepG2 cells (AID 720675)
[8] = qHTS assay to test for compound auto fluorescence at 460 nm (blue) in HEK293 cells (AID 720678)
Summary of the method: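 HEK293 cells (2,000 per well, medium with 10% dialyzed FBS) attached for 4-5 hr at 37C, then received compound and stood overnight at 37C, 5% CO2. Blue fluorescence was read at Ex/Em 405/460 nm and expressed relative to triamterene.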

[9] = qHTS assay to test for compound auto fluorescence at 590 nm (red) in HEK293 cells (AID 720679)
Summary of the method: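 HEK293 cells (2,000/well, medium with 10% dialyzed FBS) attached for 4-5 hr at 37C, received 23 nL compound and were incubated overnight at 37C, 5% CO2. Red fluorescence was then read at 540/590nm Ex/Em, referenced to Rose Bengal sodium.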

[10] = qHTS assay for small molecule disruptors of the mitochondrial membrane potential (AID 720635); further: potency means the concentration at half of the fitted maximal effect
Summary of the method: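 HepG2 cells (2,000/well) attached overnight at 37C, then took compound for 1 hr at 37C, 5% CO2. Mito-MPS dye was added for 30 min; fluorescence was read at 490/535 nm (monomers) and 540/590 nm (aggregates).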

Compound	Potency [1]	Potency [2]	Potency [3]	Potency [4]	Potency [5]	Potency [6]	Potency [7]	outcome [8]	Potency [9]	Potency [10]	fluorescence, relative to Rose Bengal [6]	fluorescence, % of fluorescein control [7]	fluorescence, % of triamterene [8]	fluorescence, % of fluorescent control [9]
CC1(c2ccccc2)OC(C(=O)O)=CC1=O (centres undefined)	inactive	inactive	inactive	inactive	inactive	inactive	inactive	inactive	inactive	–	–	–	–	–
CC[N+]1(CC)CCC(=C(c2ccccc2)c2ccccc2)C1C (centres undefined)	inactive	inactive	inactive	inactive	inactive	inactive	inactive	inactive	inactive	inactive	–	–	–	–
N=c1ccn2c(n1)O[C@H]1[C@H](O)[C@@H](CO)O[C@H]12	1.5 µM (active) and 1.72 µM (active)	inactive	inactive	inactive	inactive	inactive	inactive	inactive	inactive	inactive	–	–	–	–
c1ccc(-c2ccccn2)nc1	inactive	inactive	inactive	inactive	inactive	inactive	inactive	inactive	inactive	inactive	–	–	–	–
CCCCC/C=C\C/C=C\CCCCCCCC(=O)NC(C)c1ccccc1 (centres undefined)	inactive	inactive	inactive	inactive	inactive	inactive	inactive	inactive	inactive	inactive	–	–	–	–
OC[C@H]1O[C@@H](OCCc2ccc(O)cc2)[C@H](O)[C@@H](O)[C@@H]1O	inactive	inactive	inactive	inactive	inactive	inactive	inactive	inactive	inactive	inactive	–	–	–	–
COc1ccc(C)cc1[N+](=O)[O-]	inactive	inactive	inactive	inactive	inactive	inactive	inactive	inactive	inactive	–	–	–	–	–
O=C(c1ccc(F)cc1)C1CCN(CCn2c(=S)[nH]c3ccccc3c2=O)CC1	inactive	inactive	inactive	inactive	inactive	inactive	inactive	inactive	inactive	–	–	–	–	–
CCCCC1=NC2(CCCC2)C(=O)N1Cc1ccc(-c2ccccc2-c2nn[nH]n2)cc1	inactive	inactive	inactive	inactive	inactive	inactive	inactive	inactive	inactive	–	–	–	–	–
C=CCOC(=O)CCC1CCCCC1	inactive	inactive	inactive	inactive	inactive	inactive	inactive	inactive	inactive	inactive	–	–	–	–
NCc1ccccc1Sc1ccccc1CO	inactive	inactive	inactive	inactive	inactive	–	inactive	inactive	inactive	inactive	–	–	–	–
C=C(C)C(=O)OCCOCC	inactive	inactive	inactive	inactive	inactive	inactive	inactive	inactive	inactive	–	–	–	–	–
Nc1cc(C(=O)O)c(O)c(S(=O)(=O)O)c1	inactive	inactive	inactive	inactive	inactive	inactive	inactive	inactive	inactive	inactive	–	–	–	–
C[C@@H]1C[C@H]2O[C@@]3(O[C@@H]2C(C)(C)O)[C@H](O)[C@@]2(C)[C@@H]4CC[C@H]5C(C)(C)[C@@H](O[C@@H]6OC[C@@H](O)[C@H](O)[C@H]6O)CC[C@@]56C[C@@]46CC[C@]2(C)[C@@H]13	inactive	inactive	inactive	inactive	inactive	inactive	inactive	inactive	inactive	5.38 µM (active)	–	–	–	–
Cc1ncc(CO)c(C=O)c1O	inactive	inactive	inactive	inactive	inactive	–	inactive	inactive	inactive	inactive	–	–	–	–
CCCCC(CC)COC(=O)CCCCCCCCC(=O)OCC(CC)CCCC (centres undefined)	inactive	inactive	inactive	inactive	inactive	inactive	inactive	inactive	inactive	inactive	–	–	–	–
COC(=O)c1ccc(I)cc1S(=O)(=O)NC(=O)Nc1nc(C)nc(OC)n1	inactive	inactive	inactive	inactive	inactive	inactive	inactive	inactive	inactive	–	–	–	–	–
O=C(NCCO[N+](=O)[O-])c1cccnc1	inactive	inactive	inactive	inactive	inactive	inactive	inactive	inactive	inactive	inactive	–	–	–	–
CC/C=C\CCOC(=O)CC	inactive	inactive	inactive	inactive	inactive	inactive	inactive	inactive	inactive	–	–	–	–	–
Nc1ccccc1S(=O)(=O)c1ccccc1	inactive	inactive	inactive	inactive	inactive	inactive	inactive	inactive	inactive	–	–	–	–	–
CCCCCCCCCCCC(=O)OC[C@@H](O)[C@H]1OC[C@H](OCCO)[C@H]1OCCO	inactive	inactive	inactive	inactive	inactive	–	inactive	inactive	inactive	inactive	–	–	–	–
CC(CC=O)c1ccccc1 (centres undefined)	inactive	inactive	inactive	inactive	inactive	inactive	inactive	inactive	inactive	54.5 µM (active)	–	–	–	–
Nc1ccc(S(=O)(=O)Nc2ccccc2)cc1	inactive	inactive	inactive	inactive	inactive	inactive	inactive	inactive	inactive	inactive	–	–	–	–

Compound	Potency [1]	Potency [2]	Potency [3]	Potency [4]	Potency [5]	Potency [6]	Potency [7]	outcome [8]	Potency [9]	Potency [10]	fluorescence, relative to Rose Bengal [6]	fluorescence, % of fluorescein control [7]	fluorescence, % of triamterene [8]	fluorescence, % of fluorescent control [9]
NCC(=O)CCC(=O)O	inactive	inactive	inactive	inactive	inactive	inactive	inactive	inactive	inactive	–	–	–	–	–
C/C(=C(\CCOP(=O)(O)O)SC(=O)c1ccccc1)N(C=O)Cc1cnc(C)nc1N	inactive	inactive	inactive	inactive	inactive	–	–	–	–	inactive	-0.226% [at 18.6 µM]	-0.0371% [at 18.6 µM]	-0.0569% [at 18.6 µM]	0.166% [at 18.6 µM]
C=CC1CC2C=CC1C2 (centres undefined)	inactive	inactive	inactive	inactive	inactive	inactive	inactive	inactive	inactive	–	–	–	–	–
Cc1cc(C(=O)O)ccc1[N+](=O)[O-]	inactive	inactive	inactive	inactive	inactive	inactive	inactive	inactive	inactive	inactive	–	–	–	–
CC1OC(=O)C(C)OC1=O (centres undefined)	inactive	inactive	inactive	inactive	inactive	inactive	inactive	inactive	inactive	inactive	–	–	–	–
O=C1OC(=O)C2C3C=CC(C3)C12 (centres undefined)	inactive	inactive	inactive	inactive	inactive	inactive	–	inactive	inactive	inactive	–	–	–	–
CCOCC(O)COc1ccc(NC(=O)CC[S+](C)C)cc1 (centres undefined)	inactive	inactive	inactive	inactive	inactive	inactive	inactive	inactive	inactive	–	–	–	–	–
CCCCCC[C@@H](O)C/C=C\CCCCCCCC(=O)OC	inactive	inactive	inactive	inactive	inactive	inactive	inactive	inactive	inactive	–	–	–	–	–
CCN(CC)CCNC(=O)c1cc(Br)c(N)cc1OC	inactive	inactive	inactive	inactive	inactive	inactive	inactive	inactive	inactive	inactive	–	–	–	–
COc1ccc(C(=O)N2CCN(CC(=O)N3CCOCC3)CC2)cc1	inactive	inactive	inactive	inactive	inactive	inactive	inactive	inactive	inactive	inactive	–	–	–	–
Cc1ccc(N=Nc2c(O)c(C(=O)O)cc3ccccc23)c(S(=O)(=O)O)c1	inactive	inactive	inactive	11.8 µM (active)	inactive	inactive	inactive	inactive	inactive	–	–	–	–	–
C=C1[C@H]2CC[C@@H]3[C@H]2C(C)(C)CCC[C@]13C	inactive	inactive	inactive	inactive	inactive	inactive	inactive	inactive	inactive	–	–	–	–	–
COC(C)(C)CCO	inactive	inactive	inactive	inactive	inactive	–	–	inactive	inactive	inactive	–	–	–	–
CCCCC(CC)CN1C(=O)C2C3C=CC(C3)C2C1=O (centres undefined)	inactive	inactive	inactive	inactive	inactive	inactive	inactive	inactive	inactive	6.11 µM (active)	–	–	–	–
CC1=CC[C@H](C(C)C)C=C1	inactive	inactive	inactive	inactive	–	inactive	inactive	inactive	inactive	–	–	–	–	–
CC1=CC=C(C(C)C)CC1	inactive	inactive	inactive	inactive	–	inactive	inactive	inactive	inactive	–	–	–	–	–
Clc1ccc(Cn2c(CN3CCCC3)nc3ccccc32)cc1	inactive	inactive	inactive	inactive	inactive	–	–	–	–	–	-0.15% [at 18.6 µM]	–	0.123% [at 18.6 µM]	0.574% [at 18.6 µM]
CCCCCCCCO[C@@H]1O[C@H](CO)[C@@H](O)[C@H](O)[C@H]1O	inactive	inactive	inactive	inactive	inactive	inactive	inactive	inactive	inactive	–	–	–	–	–
CCCCC	inactive	inactive	inactive	inactive	inactive	–	inactive	inactive	inactive	–	–	–	–	–
ClCCOCCOCCCl	inactive	inactive	inactive	inactive	–	inactive	–	inactive	inactive	–	–	–	–	–
Cn1c(=O)cc(Oc2ccc(F)cc2F)c2cnc(NCC(C)(C)O)nc21	inactive	inactive	inactive	inactive	–	inactive	inactive	inactive	inactive	–	–	–	–	–
O=C(OCCCCCCOC(=O)c1ccccc1)c1ccccc1	inactive	inactive	inactive	inactive	–	inactive	–	inactive	inactive	inactive	–	–	–	–
